# Screening results deposited in PubChem by National Center for Advancing Translational Sciences (NCATS).
# This is one part of a sample in which hits are shown more often than they occur.
# ClpP mod: qHTS Assay for Activators of ClpP. purified B. subtilis ClpP, FRET peptide cleavage, 20 min. Potency, µM (top dose mostly 57.5 µM), for the others: top-dose activity change, negative = active. hit rate 1.9% among 340,000. AID 651965, 2013; active = well fitted falling curve with a large enough effect; inconclusive = small, poorly fitted or top-dose-only effect; inactive = no such curve, though single readings can be large or run the other way; also: potency is read from the fitted curve at half-maximal effect; the source files actives as falling curves though it sought activators and does not explain the sign; nearly all actives have a fitted effect of over 65% in size
# Target sequence (P80244 whole entry, looked up): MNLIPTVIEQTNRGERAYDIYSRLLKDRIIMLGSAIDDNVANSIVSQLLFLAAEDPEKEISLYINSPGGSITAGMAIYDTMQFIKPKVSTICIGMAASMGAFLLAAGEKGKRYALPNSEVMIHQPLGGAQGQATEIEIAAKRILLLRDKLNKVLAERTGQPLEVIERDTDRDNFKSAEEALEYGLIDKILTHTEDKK
#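 Purified B. subtilis ClpP, 10 microg/mL final in Tris/HCl pH8 with KCl, BSA, glycerol and Tween-20, cleaved an Abz/nitrotyrosine-quenched decapeptide. Fluorescence (ex 320, em 430) was read at 0 and 20 min at room temperature. Delta was normalized to 5.8 microM ADEP and DMSO/no-enzyme controls.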
# Menin-MLL TR inh: inhibitors of human menin-MLL interaction, mutant MLL peptide | O00255 | Menin + Texas Red MLL mutant peptide, fluorescence polarization | Potency, µM (doses to about 61.6 µM), for inactives: at the highest dose FP activity change, negative = inhibition, actives largely listed as inhibitors | hit rate 0.23% among 270,000 | AID 1768; active = well fitted inhibition curve with a large enough effect in the polarisation, with a control signal flat, not every such curve was filed as active; inconclusive = small, poorly fitted or top-dose-only effect, or effect the other way, or a change in a side signal; inactive = no such curve, though single readings can be large or run the other way; the % refers to the polarisation; also: potency is read from the fitted curve at half-maximal effect; % of control where 0% means no effect
# Target sequence (O00255 whole entry, looked up): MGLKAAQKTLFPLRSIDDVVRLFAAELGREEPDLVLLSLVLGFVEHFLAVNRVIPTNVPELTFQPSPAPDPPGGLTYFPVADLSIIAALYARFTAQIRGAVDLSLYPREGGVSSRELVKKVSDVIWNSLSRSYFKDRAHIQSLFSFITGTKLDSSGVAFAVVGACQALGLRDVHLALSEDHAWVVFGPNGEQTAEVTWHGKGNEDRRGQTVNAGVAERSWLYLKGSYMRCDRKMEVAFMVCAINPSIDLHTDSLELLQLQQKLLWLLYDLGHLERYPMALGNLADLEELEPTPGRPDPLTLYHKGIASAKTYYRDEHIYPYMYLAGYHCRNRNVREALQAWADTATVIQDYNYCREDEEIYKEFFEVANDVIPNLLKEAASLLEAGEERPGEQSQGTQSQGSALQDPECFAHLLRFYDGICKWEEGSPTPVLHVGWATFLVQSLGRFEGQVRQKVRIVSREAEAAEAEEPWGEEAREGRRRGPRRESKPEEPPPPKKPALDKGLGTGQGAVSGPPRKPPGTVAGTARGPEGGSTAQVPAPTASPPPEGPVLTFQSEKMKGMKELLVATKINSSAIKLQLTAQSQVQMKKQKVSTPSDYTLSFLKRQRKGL
# Menin-MLL FL inh: inhibitors of human menin-MLL interaction, wild-type MLL peptide; Fluorescence polarization, fluorescein-MLL peptide displacement from menin; FP activity change, % at 61.4 µM; 290,000 tested, under 10 active; AID 1766; active = well fitted curve in the direction sought with a large enough effect in the polarisation, not every such curve was filed as active; inconclusive = small, poorly fitted or top-dose-only effect, or effect the other way, or a change in a side signal; inactive = no such curve, though single readings can be large or run the other way; the % refers to the polarisation; also: % of control where 0% means no effect
# MLL CXXC-DNA inh: inhibitors of human MLL CXXC domain-DNA interaction. Q03164. MLL-CXXC / FITC-HOXA9 DNA fluorescence polarization. Potency, µM (doses to about 115 µM), without a hit: at the top dose activity change, negative = inhibition, usual class: inhibitors. hit rate 0.037% among 290,000; active = well fitted inhibition curve with a large enough effect in the polarisation, with a control signal flat, not every such curve was filed as active; inconclusive = small, poorly fitted or top-dose-only effect, or effect the other way, or a change in a side signal; inactive = no such curve, though single readings can be large or run the other way; the % refers to the polarisation; also: potency is read from the fitted curve at half-maximal effect
#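 Purified MLL-CXXC (added from a 7 uM solution) was preincubated 5 min at ambient with pinned compounds in 50 mM Tris-HCl pH 7.5, 50 mM NaCl, 1 mM DTT, 0.05% BSA. Fluorescein-labeled HOX-A9 DNA (50 nM solution) followed, 30 min, then polarization read.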
# p53 reactivator: restores transcriptional activity of mutant p53. H1299 p53-A138V BP100-luciferase reporter, luminescence, 24 h. Potency, µM (doses to about 92.2 µM), without a hit: top-dose activity change, positive = activation, most hits filed as activators. hit rate 0.063% among 320,000. AID 504706; also: potency is read from the fitted curve at half-maximal effect; % of control where 0% means no effect; nearly all actives have a fitted effect of over 45% in size
#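 H1299 (p53-null), stable ts p53-A138V + BP100-Luc; 1000 cells/well, Opti-MEM/10% FBS; cpd 4 pt, 1:5; 24 h, 37 deg C, 5% CO2; detection reagent 10 min RT; luminescence.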
# ClpP inh valid: inhibits B. subtilis ClpP protease, hit validation | hit rate 40% among 470 | shares compounds with ClpP mod | Potency, µM (top dose mostly 57.5 µM), without a hit: at the highest dose activity change, negative = inhibition, actives largely listed as inhibitors | purified B. subtilis ClpP, FRET-FV substrate cleavage, 20 min | AID 743245; also: potency is read from the fitted curve at half-maximal effect; % is scaled to controls: 0 for no effect and ±100 for the full control effect; nearly all actives have a fitted effect of over 70% in size
# An asterisk follows results filed as active; ? = inconclusive; nt = no result shown; [ ] = dose if it differs, or a comment. Unless noted, calls follow the shape of the dose curve; as a rule, active = well fitted curve in the direction sought with a large enough effect; inconclusive = small, poorly fitted or top-dose-only effect, or another doubt; inactive = no such curve, though single readings can be large; an effect the other way counts as inactive or inconclusive.
SMILES,ClpP mod,Menin-MLL TR inh,Menin-MLL FL inh,MLL CXXC-DNA inh,p53 reactivator,ClpP inh valid
COC(=O)c1cnn2c(C)c(Cc3c(C)cc(C)cc3C)c(C)nc12,-18.4%,nt,nt,nt,nt,nt
O=C(Nc1ccccc1)c1cccc(C(=O)Nc2ccccc2)n1,67.9%,nt,nt,-11.6%,8.8%,24.3µM*
CCOC(=O)c1cc2c(=O)n3ccccc3nc2n(CCCOC)c1=NC(=O)c1cc2ccccc2o1,3.9%,nt,nt,nt,nt,nt
Cc1nn2c(NCC(C)C)c3c(nc2c1-c1ccccc1)CCC3,7.94µM*,3.2%,-1.7,3.9%,-3.1%,4.85µM*
O=C1CCC[C@@H]2C[C@@]3(C[C@@H]4CCN1[C@H]24)Nc1cc([N+](=O)[O-])ccc1NC3=NCc1ccccc1,-1.4%,nt,nt,nt,nt,nt
Cc1ccccc1NC(=O)c1cc2sccc2n1Cc1ccc(F)cc1,149.9%,nt,nt,nt,nt,?
COc1cc2nc(N3CCCN(C)CC3)nc(OC3CCN(C)CC3)c2cc1OC,4.1%,nt,nt,nt,nt,nt
CCc1ccc(NC(=O)c2c(Cl)nc(C)c(Cl)c2C)cc1,43.4%,-0.7%,-1.3,7.4%,6.2%,-0.2%
Cc1nc(-c2ccccc2)sc1C1(C)CC(c2c(Cl)cccc2Cl)=NO1 (stereo not given),?,nt,-1.3,26.9%,4.5%,nt
O=C(Cc1ccccc1)Nc1ccc(-c2nnc(-c3ccco3)o2)cc1,8.91µM*,8.5%,2.3,-0.8%,28.9%,-20.5%
COc1ccccc1NC(=O)c1ccc(COc2ccc3c(c2)CCC3)cc1,218.7%,2.3%,-1.9,4.2%,-8.3%,-19.2%
O=C(NCc1ccccc1)C(c1ccc(-c2ccccc2)cc1)n1c(=O)c(-c2cc3ccccc3[nH]2)nc2ccccc21 (stereo not given),35.8%,nt,nt,nt,nt,9.9%
CC(=O)NC(Cc1ccc([N+](=O)[O-])cc1)C(=O)NCC(N)C(=O)c1ccccc1 (stereo not given),-1.0%,nt,nt,nt,nt,nt
O=C(NCCc1ccccc1)C1Cc2c(-c3ccccc3)ccnc2O1 (stereo not given),?,nt,nt,nt,nt,-1.7%
Fc1ccc(CCNc2ncnc3nc[nH]c23)cc1,-1.4%,nt,nt,nt,nt,nt
c1cncc(-c2nnc(-c3cccs3)o2)c1,8.91µM*,-6.2%,0.0,2.1%,8.2%,19.3µM*
CCOC(=O)N1CCN(S(=O)(=O)c2ccc(C(=O)Nc3nc4ccccc4s3)cc2)CC1,115.7%,-26.1%,3.1,5.8%,-6.8%,?
CCOC(=O)c1oc2ccc3c(c2c1C)C(=O)CC1(CCN(C(=O)OCC)CC1)O3,-5.3%,0.2%,4.0,-3.2%,16.7%,nt
CC(=O)c1cccc(NC(=O)c2nc3ccccc3nc2N2CCCCC2)c1,-0.9%,nt,nt,nt,nt,nt
Cc1ccccc1-c1nnc(-c2ccccc2)o1,?,-2.2%,-3.4,2.1%,?,nt
CC(C)CCNC(=O)c1cc(-c2ccco2)nc2ccccc12,3.98µM*,nt,2.0,-8.4%,-6.6%,6.85µM*
COc1ccc(OC)c(NC(=O)c2cc3c(Cl)nc4ccccc4c3s2)c1,54.3%,-5.9%,2.1,5.5%,-0.3%,-26.3%
CSc1nsc(SCC(=O)Nc2ccc(Br)cn2)n1,68.1%,?,-0.7,33.8%,?,0.1%
COc1cc(/C=C2\C(=O)N(c3cccc(C(=O)O)c3)N=C2C)ccc1OCc1ccccc1,-0.5%,nt,nt,nt,nt,nt
Cc1nn(-c2ccccn2)c2c1-c1nc(N)ncc1CC2,10µM*,-12.1%,2.2,-1.2%,?,17.2µM*
SMILES,ClpP mod,Menin-MLL TR inh,Menin-MLL FL inh,MLL CXXC-DNA inh,p53 reactivator,ClpP inh valid
O=C(Nc1ccc(-c2cn3ccccc3n2)cc1)c1ccc(Cl)cc1,76.1%,?,4.2,79.0%,-1.7%,-14.3%
Cn1c(-n2cccc2)c(-c2c(-c3ccccc3)[nH]c3c2c(=O)n(C)c(=O)n3C)c(=O)n(C)c1=O,-0.8%,nt,nt,nt,nt,nt
CCOc1ccc(S(=O)(=O)Nc2ccc(C(=O)N3CC(C)OC(C)C3)cc2)cc1 (stereo not given),5.62µM*,nt,nt,nt,-0.7%,-0.4%
CC1C2(C)OC(=N)C(C#N)(C(C)O2)C1(C#N)C#N (stereo not given),nt,nt,?,?,-0.9%,nt
COc1ccc(-c2nnc(-c3ccc(OCC(C)C)cc3)o2)cc1,7.94µM*,1.2%,-0.5,6.1%,3.4%,19.3µM*
COc1ccc(C2C3C=CCC(C)C3C(=O)N2Cc2ccccc2)cc1Cl (stereo not given),nt,-18.3%,5.7,nt,nt,nt
CCOc1cc(C2Nc3ccccc3C(=O)N2c2ccccc2)ccc1O (stereo not given),?,3.5%[11.7 µM],1.1,-0.3%,20.1%,nt
Cc1ccc(-c2nnc(-c3ccc(NC(=O)Cc4cccs4)cc3)o2)cc1,3.55µM*,?,2.6,33.8%,0.9%,?
Cc1ccc(/C=C/c2nc3ccccc3n2S(=O)(=O)c2cccc(Cl)c2)cc1,10µM*,nt,nt,nt,nt,?
Cc1c2cnn(CC(=O)NCc3ccc(F)cc3)c(=O)c2c(C)n1Cc1ccccc1F,-1.7%,nt,nt,nt,nt,nt
Cc1ccc(C)c(-c2csc(NC(=O)C3=COCCO3)n2)c1,nt,nt,nt,nt,7.5%,nt
Cc1c(C(=O)N2CCN(c3ncccn3)CC2)oc2c(Cl)cccc12,3.16µM*,nt,nt,nt,-8.4%,-2.1%
O=C(CNS(=O)(=O)c1cccs1)N1CCN(c2ccccc2F)CC1,-0.3%,-0.7%,-6.5,9.9%,7.9%,nt
Clc1ccc2nc3ccccn3c2c1,2.51µM*,-5.7%,0.2,7.3%,6.1%,?
CN(C)c1ccc(/C=C2\C=Cc3ccccc32)c(F)c1,0.5%,nt,nt,nt,nt,nt
CCC(=O)Nc1ccc(-c2nnc(-c3ccccc3)o2)cc1,2.82µM*,-13.5%,0.5,-10.6%,?,7.69µM*
COc1cc(OC)c(/C=C/c2nccc3ccccc23)c(OC)c1,-6.7%,nt,nt,nt,nt,nt
Cn1c(NCCN2CCOCC2)nc2c1c(=O)n(Cc1cccc(Cl)c1)c(=O)n2C,3.16µM*,-1.7%,-1.0,-1.0%,-6.9%,0.2%
Oc1ccc(NCc2ccccc2OCc2ccccc2Cl)cc1,-3.3%,nt,nt,nt,nt,nt
O=S1(=O)CCO[C@H]2CCCC[C@@H]2N1Cc1ccccc1F,-1.0%,nt,nt,nt,nt,nt
COc1cc(OC)c(/C=C/c2cc3ccccc3c[n+]2C)c(OC)c1,-2.0%,nt,nt,nt,nt,nt
Cc1ccc2[nH]c3c(c2c1)CCc1cn[nH]c1-3,2.82µM*,?,1.9,-1.1%,24.8%,24.3µM*
COc1ccc(-c2nc3ccccc3s2)cc1,4.4%,14.2%,-1.5,1.1%,-7.1%,nt
